Several values for one entry are separate records, joined by “and”; a condition that tells them apart may be missing. Equal values may be shown once. Inconclusive results are not listed. For some assays here: Results with a measured potency or affinity are listed apart. Some compounds were tested as several samples or in several runs, with calls that do not always agree. Activity calls are given as the source filed them. Unless noted, the rule behind the calls is not given here.
Key:
[1] = EMT-state selective cytotoxicity in co-culture – imaging, PC-3E GFP, TEM4-18 mCherry, primary screen (AID 1345086;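 active = compounds killing one labelled cell type while sparing the other, by normalised counts and ratio limits, not self-fluorescent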;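 for all read-outs here: cells exposed to compound for 72 h before imaging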;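 for red/green cell ratio (normalised): normalised mesenchymal count divided by normalised epithelial count so high means epithelial killing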); details: PC-3E GFP / TEM4-18 mCherry co-culture, imaging cell counts, at 1 µM; for red/green cell ratio (normalised): actives lie on both sides, counts scaled to control wells, 1 = unselective
[2] = compounds altering viability of human ES cells (AID 493140); details: human embryonic stem cell survival screen; stronger effect = higher value;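 note: cells exposed to compounds for four days before counting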
[3] = P. berghei load reduction in hepatocytes – cell-based, HepG2, luciferase luminescence, HepG2 viability, primary screen (AID 624349; in the data active = parasite load remaining mostly below about 12%, no sharp cut-off; inactive = mostly above about 10%;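 note: 100% = mean of DMSO negative control wells on the same plate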); details: P. berghei liver stage in HepG2, luciferase luminescence, concentration not given here; parasite load remaining: stronger effect = lower value; viability: measured here: HepG2 viability without parasites
[4] = tested on: Aerobactin synthetase IucA (Klebsiella pneumoniae); assay: inhibition of K. pneumoniae IucA enzyme – biochemical, Tocris library, absorbance (AID 1345561); details: purified IucA enzyme assay, absorbance (OD) read-out; stronger effect = lower value;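 tested at 8 µM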;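 note: 100% = enzyme without compound and 0% = no enzyme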
[5] = viability loss in pontine glioma line – cell-based, SU-DIPG-XVII, MIPE5.0, CellTiter-Glo, qHTS, dose response (AID 1347060; cut-off not given, nearly all actives have AC50 up to about 26 µM); details: CellTiter-Glo ATP luminescence
[6] = viability loss in pontine glioma line – cell-based, SU-DIPG-XIII, MIPE4.0, CellTiter-Glo, qHTS, dose response (AID 1347061; cut-off not given, nearly all actives have AC50 up to about 37 µM;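 note: cells exposed to compound for 48 hours before readout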); details: CellTiter-Glo ATP luminescence
[7] = viability loss in pontine glioma line – cell-based, SU-DIPG-XXV, MIPE5.0, CellTiter-Glo, qHTS, dose response (AID 1347065; cut-off not given, nearly all actives have AC50 up to about 26 µM;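 note: cells exposed to compound for 48 hours before ATP readout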); details: CellTiter-Glo ATP luminescence
[8] = growth inhibition of DIPG cells – cell-based, MIPE4.0 library, CellTiter-Glo luminescence, qHTS (AID 1347066; cut-off not given, nearly all actives have AC50 up to about 30 µM;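 note: cells exposed to compound for 48 hours before readout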); details: SU-DIPG-VI viability, CellTiter-Glo ATP luminescence
[9] = JHH-DIPG-1 glioma cell viability, MIPE5.0 library, CellTiter-Glo luminescence, qHTS (AID 1347067; cut-off not given, nearly all actives have AC50 up to about 26 µM;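 note: cells exposed to compound for 48 hours before readout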); details: JHH-DIPG-1 glioma viability, CellTiter-Glo ATP luminescence
[10] = growth inhibition of DIPG cells – cell-based, MIPE5.0 library, qHTS (AID 1347068; cut-off not given, nearly all actives have IC50 up to about 30 µM;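 for IC50: cells exposed to compound for 48 hours before viability readout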); details: SU-DIPG-XXV viability
[11] = viability loss with induced miR-34 in A549 – imaging, A549 dox-inducible miR-34, nuclei and caspase counts, primary screen (AID 1347080;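 active = compounds whose cell count with miR-34 switched on is under 0.7 times the count with it off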); details: A549 miR-34 inducible, Hoechst nuclei count, 48 h
[12] = MELAS cybrid and Rieske KO viability enhancers – cell-based, MELAS cybrids, Rieske KO mouse fibroblasts, CellTiter-Glo, primary screen (AID 1508586;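 active = mean z-score across replicates of 1.96 or higher in either the MELAS or the Rieske mutant cell line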;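 note: z relative to plate mean and SD of compound and empty wells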); details: low glucose
[13] = galactose survival enhancers in mitochondrial complex I cybrids – cell-based, galactose medium, ATP luminescence, primary screen (AID 1645843;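 active = z-score of at least 1.8 in each of two replicates, scored against plate mean and spread of sample wells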;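 note: positive z means more ATP and so rescue of galactose-driven cybrid death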); details: complex I mutant cybrid cells, 72 h, stronger effect = higher value
[14] = blockers of polyQ-driven CASP3 activation – cell-based (AID 1583); details: polyglutamine-induced caspase-3 activation, cell assay; stronger effect = higher value;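 tested at 10 µM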
[15] = yeast 75Q aggregation reduction – 75Q-TubU reporter (AID 1593); details: Yeast 75Q polyglutamine aggregation reporter
[16] = restoration of touch response, mutant HTT neurons – whole organism, C. elegans mechanosensory neurons, N-terminal huntingtin (AID 1599); details: C. elegans polyQ-huntingtin mechanosensory neurons, stronger effect = higher value
[17] = blockers of cytochrome c efflux from mitochondria – biochemical, purified mitochondria (AID 1603); details: stronger effect = lower value;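 note: mouse liver mitochondria challenged with calcium chloride; signal normalized to the plate average as 100%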
[18] = polyglutamine aggregate formation blockers (AID 1604); details: polyglutamine-induced protein aggregation inhibition assay; stronger effect = higher value; tested at 2.5 µM
[19] = rescue of PC12 cells from polyQ htt toxicity – LDH release (AID 1610); details: PC12 mutant huntingtin toxicity, final LDH at 4 uM, stronger effect = lower value
[20] = glutamate transport activators, MN-1 cells, MN-1 cell line (AID 1612); details: MN-1 motor neuron cells, stronger effect = higher value;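 note: tested at 1 µM final; 0% = mean of DMSO vehicle wells on each plate; positive means more glutamate uptake than control and negative means less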
[21] = GFP-Q80 aggregate reduction, neuronal-like cells, cell-based, NGF-treated PC12, GFPQ80 (AID 1614); details: PC12 NGF-treated GFP-polyQ80 inclusion reduction;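 note: lower means fewer inclusions and 0 means no inclusions at all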
[22] = 75Q-TubH aggregate inhibition, S. cerevisiae, yeast (AID 1616); details: S. cerevisiae 75Q-TubH polyglutamine aggregation suppression; stronger effect = higher value
[23] = compounds altering circadian rhythm period length – cell-based, LOPAC library, luminescence reporter (AID 2774); details: circadian reporter cells, at 7 µM, actives lie on both sides;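 note: values are relative to mean of DMSO wells on each plate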
[24] = tested on: Hepatitis C virus NS3 helicase; assay: blockers of NS3h binding to ssDNA – biochemical, fluorescence polarization, LOPAC1280 library, primary screen (AID 687035; in the data active = inhibition above about 37%); details: Purified HCV NS3 helicase, Cy5-dT15 ssDNA binding fluorescence polarization; stronger effect = higher value; concentration not given here
[25] = compounds altering Cy5-DNA-NS3h complex signal – biochemical, LOPAC1280, artefact control for HCV NS3 helicase inhibitor project (AID 687037); details: Cy5-DNA-NS3h complex fluorescence interference counterscreen
[26] = viability loss in pontine glioma line – cell-based, JHH-DIPG-1, MIPE4.0, CellTiter-Glo, qHTS, dose response (AID 1347062; cut-off not given, nearly all actives have AC50 up to about 27 µM); details: JHH-DIPG-1 viability, CellTiter-Glo ATP luminescence
[27] = viability loss in pontine glioma line – cell-based, SU-DIPG-IV, MIPE4.0, CellTiter-Glo, qHTS, dose response (AID 1347063; cut-off not given, nearly all actives have AC50 up to about 30 µM;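 note: compound exposure lasted 48 hours before the viability readout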); details: CellTiter-Glo ATP luminescence
[28] = blockers of cellular phospholipid synthesis – cell-based, LOPAC library, screen 4, primary screen (AID 1347384); details: animal cells, phospholipid biosynthesis inhibition screen; at 10 µM
[29] = molecular target: Mitogen-activated protein kinase 7 (Homo sapiens) (UniProt Q13164); assay: Gal4-ERK5 driven luciferase induction – cell-based, HTS, primary screen (AID 1508626;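 active = luciferase signal above three times the same-plate solvent-only control wells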;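 note: luciferase driven by Gal4-ERK5 fusion binding five Gal4 sites before minimal TATA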); details: HeLa Gal4-ERK5 transactivation, 18 h, at 5 µM, stronger effect = higher value
Sequence of Mitogen-activated protein kinase 7 (Homo sapiens) (Q13164 whole entry, looked up, the tested form may be a part): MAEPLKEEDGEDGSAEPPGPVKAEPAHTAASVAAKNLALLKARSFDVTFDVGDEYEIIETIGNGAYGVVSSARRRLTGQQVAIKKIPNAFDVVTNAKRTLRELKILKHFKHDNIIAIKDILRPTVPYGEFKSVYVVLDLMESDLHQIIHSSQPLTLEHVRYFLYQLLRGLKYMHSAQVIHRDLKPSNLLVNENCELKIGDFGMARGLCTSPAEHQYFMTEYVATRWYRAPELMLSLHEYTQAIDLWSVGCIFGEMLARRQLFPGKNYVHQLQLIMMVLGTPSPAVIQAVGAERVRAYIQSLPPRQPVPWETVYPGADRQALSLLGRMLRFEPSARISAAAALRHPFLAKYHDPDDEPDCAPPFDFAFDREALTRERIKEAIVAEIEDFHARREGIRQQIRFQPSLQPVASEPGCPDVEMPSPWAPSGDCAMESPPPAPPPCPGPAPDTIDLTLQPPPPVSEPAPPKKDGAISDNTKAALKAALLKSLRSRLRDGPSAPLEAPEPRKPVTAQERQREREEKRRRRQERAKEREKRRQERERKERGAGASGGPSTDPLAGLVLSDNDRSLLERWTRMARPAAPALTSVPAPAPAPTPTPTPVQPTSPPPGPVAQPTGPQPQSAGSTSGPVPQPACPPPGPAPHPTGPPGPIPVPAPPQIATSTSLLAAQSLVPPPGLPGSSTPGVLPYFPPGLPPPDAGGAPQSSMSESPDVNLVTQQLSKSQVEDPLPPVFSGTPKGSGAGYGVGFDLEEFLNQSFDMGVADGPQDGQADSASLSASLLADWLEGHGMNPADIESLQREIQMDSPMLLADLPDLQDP

[30] = measured here: epithelial PC-3E GFP cell survival
[31] = measured here: mesenchymal TEM4-18 mCherry cell survival
[32] = stronger effect = lower value, cell number ratio, induced over uninduced
[33] = measured here: relative caspase fold change +Dox/-Dox
[34] = measured here: total cells with miR-34 induction, stronger effect = lower value
[35] = measured here: total cells without miR-34 induction

Compound: C=CC(C)(C)c1ccc2[nH]c3c(c2c1)C[C@@H]1CC[C@@]2(O)C4=CC(=O)[C@@H]5O[C@@]4(CC[C@]2(C)[C@@]31C)OC5(C)C
- red/green cell ratio (normalised) [1]: 1.04 (inactive)
- normalised cell number [1, 30]: 0.97
- normalised cell number [1, 31]: 1.01

Compound: O=c1c(O)c(-c2ccc(O)cc2)oc2cc(O)cc(O)c12
- survival [2]: 7.5 (inactive)
- parasite load remaining [3]: 80.6% (inactive)
- viability [3]: 69.5%
- red/green cell ratio (normalised) [1]: 1 (inactive)
- normalised cell number [1, 30]: 1.03
- normalised cell number [1, 31]: 1.03
- remaining activity [4]: 107% (inactive)
- outcome [5]: inactive
- outcome [6]: inactive
- outcome [7]: inactive
- outcome [8]: inactive
- outcome [9]: inactive
- outcome [10]: inactive
- fold change [11, 32]: 0.974 (inactive) and 0.869 (inactive) and 0.836 (inactive)
- fold change [11, 33]: 0.804 and 0.921 and 1.47
- cell count [11, 34]: 9050 and 8750 and 6630
- cell count [11, 35]: 9290 and 10100 and 7930
- z-score ([12]; MELAS cybrid survival, CellTiter-Glo 48 h, stronger effect = higher value): -0.357 (inactive)
- z-score ([12]; Rieske KO mouse fibroblast survival, CellTiter-Glo 72 h): 0.291
- z-score [13]: -0.765 (inactive)

Compound: O=C(O)C1CC(C2CCCCN2)CN2CCCCC12 (centres undefined)
- red/green cell ratio (normalised) [1]: 1.06 (inactive)
- normalised cell number [1, 30]: 0.95
- normalised cell number [1, 31]: 1

Compound: CC(CC(=O)N1C(=O)OC[C@H]1c1ccccc1)N1CCOC1=S (some centres undefined)
- red/green cell ratio (normalised) [1]: 0.87 (inactive)
- normalised cell number [1, 30]: 1.09
- normalised cell number [1, 31]: 0.95

Compound: OC[C@H]1O[C@@](CO)(O[C@@H]2O[C@H](CO)[C@@H](O)[C@H](O)[C@H]2O)[C@@H](O[C@@H]2O[C@H](CO)[C@@H](O)[C@H](O)[C@H]2O)[C@@H]1O
- red/green cell ratio (normalised) [1]: 0.9 (inactive)
- normalised cell number [1, 30]: 1.13
- normalised cell number [1, 31]: 1.01

Compound: NCCCCNCCCN
- inhibition [14]: 7.23%
- score [15]: 1
- rescue above control [16]: -7.17
- cytochrome c release ratio [17]: 1.12
- inhibition of aggregation [18]: 57.8%
- normalised LDH release [19]: 0.936
- glutamate uptake change [20]: -3.1%
- inclusion score [21]: 2
- aggregation suppression score [22]: 0.846
- period change [23]: 0.115 h (inactive)
- inhibition [24]: -2% (inactive)
- fluorescence ratio (interference) [25]: 1 (inactive)
- red/green cell ratio (normalised) [1]: 0.89 (inactive)
- normalised cell number [1, 30]: 0.98
- normalised cell number [1, 31]: 0.87
- remaining activity [4]: 101% (inactive)
- outcome [5]: inactive
- outcome [26]: inactive
- outcome [27]: inactive
- outcome [7]: inactive
- outcome [8]: inactive
- outcome [9]: inactive
- IC50 [10]: 1.18 nM (active)
- fold change [11, 32]: 0.943 (inactive) and 0.936 (inactive)
- fold change [11, 33]: 1.92 and 0.604
- cell count [11, 34]: 9580 and 9960
- cell count [11, 35]: 10200 and 10600
- outcome [28]: inactive
- luciferase signal [29]: 48 AU (inactive)
- z-score [13]: -0.635 (inactive) and -0.08 (inactive)

Compound: O=C(O)c1ccccc1Nc1cccc(OCc2ccc3ccccc3n2)c1
- period change [23]: -0.125 h (inactive)
- inhibition [24]: 0% (inactive)
- fluorescence ratio (interference) [25]: 1 (inactive)
- red/green cell ratio (normalised) [1]: 0.86 (inactive)
- normalised cell number [1, 30]: 1.35
- normalised cell number [1, 31]: 1.16
- remaining activity [4]: 112% (inactive)
- fold change [11, 32]: 0.992 (inactive) and 0.929 (inactive)
- fold change [11, 33]: 0.944 and 0.452
- cell count [11, 34]: 9820 and 8230
- cell count [11, 35]: 9900 and 8860
- z-score [13]: 2.17 (active) and -0.695 (inactive)
